Sampled rows, rich in hits. Any-hit rate of the full collection: about 0.86%.
CDC25B CDK2 inh: primary biochemical HTRF screen for blockers of M-phase inducer phosphatase 2 binding to CDK2/cyclin A; HTRF CDC25B-CDK2/CyclinA binding, anti-His/anti-Flag; active compounds read high; P30305+P24941; 0.72% of 94,000 active; z-score (no concentration beside the values); in the data active = z-score above about 3.2
HIV TAR-Tat: TAR RNA-Tat peptide displacers, HIV-1, primary screen, biochemical, FRET, FAM/TAMRA-labeled Tat; z-score (concentration not given with the values); 0.6% of 100,000 active; HIV-1 TAR RNA, Tat peptide displacement FRET; active compounds read high; active = z-score of 3 or more in at least 2 runs
An asterisk follows results filed as active.

For C=CC1=C(C(=O)O)N2C(=O)[C@@H](NC(=O)C(=NOCC(=O)O)c3csc(N)n3)[C@H]2SC1 the results were HIV TAR-Tat 26*.
`CNC(=O)c1ccc2c(c1)NC(=O)c1ccccc1S2` gave CDC25B CDK2 inh 0.85 and HIV TAR-Tat 0.53.
For COc1cc(/C=C/C(=O)CC(=O)/C=C/c2ccc(O)c(OC)c2)ccc1O the results were HIV TAR-Tat 15*.
COc1ccc(Cc2nnc3sc(/C=C/c4ccco4)nn23)cc1 was read as CDC25B CDK2 inh 2.1 and HIV TAR-Tat 8.3*.
Cn1nc(-c2ccccc2)c(-c2ccccc2)c(C(=O)Nc2nccs2)c1=O was read as CDC25B CDK2 inh -2.1 and HIV TAR-Tat 2.8.
Screening CCOc1ccc(S(=O)(=O)Nc2ccc3c(c2)N(S(=O)(=O)c2ccccc2)CCC3)cc1 returned HIV TAR-Tat 0.39.
`Cc1ccc(-c2csc(Nc3ccccn3)n2)cc1` gave CDC25B CDK2 inh -0.98 and HIV TAR-Tat 0.8.
For CCOC(=O)N1CCc2c(sc(N)c2C#N)C1 the results were CDC25B CDK2 inh 5.7*.
Screening CC1(C)CC(=O)C2=C(C1)Nc1nc(SCc3ccccc3Cl)[nH]c(=O)c1C2c1ccncc1 (configuration not stated) returned CDC25B CDK2 inh 0.32.
Screening CN(C)S(=O)(=O)N1CCC(c2nn(-c3ccccc3)c(=O)o2)CC1 returned CDC25B CDK2 inh -1.1 and HIV TAR-Tat 1.9.
`CCCNC(=O)CN1c2ccccc2NC2=C(C(=O)CC(C)(C)C2)C1c1ccco1` (configuration not stated) gave HIV TAR-Tat 0.18.
`N#CC1=C2SCN(C3CCCCC3)CN2C(=O)CC1c1ccc(Br)cc1` (configuration not stated) gave CDC25B CDK2 inh -1.1 and HIV TAR-Tat -1.1.
For CC(C)CCNC(=O)c1ccc2c(=O)[nH]c3c(C(=O)NC(C)C)sc(=S)n3c2c1 the results were HIV TAR-Tat 2.2.
Screening CC(C)Cn1cc(NC(=O)NC2CCCCC2)c2ccccc2c1=O returned HIV TAR-Tat 2.4.
For O=C(NCCN1CCc2ccccc2C1)Nc1ccccc1F the results were CDC25B CDK2 inh -0.6 and HIV TAR-Tat -0.3.
O=C1c2ccccc2S(=O)(=O)N1CC(O)COc1ccccc1 (configuration not stated) was read as CDC25B CDK2 inh -1.2.
For O=c1c(O)c(-c2cc(O)c(O)c(O)c2)oc2cc(O)ccc12 the results were HIV TAR-Tat 19*.
Screening Cc1ccc(NS(=O)(=O)c2cc3[nH]c4c(c3cc2C)C(=O)CCC4)cc1Cl returned HIV TAR-Tat 1.7.
For COc1ccc2c(c1)Cc1sc(NC(=O)c3ccc(OC)c(OC)c3)nc1-2 the results were CDC25B CDK2 inh 19* and HIV TAR-Tat -0.93.
Screening O=C(Nc1ccc2oc(-c3cccc(F)c3)nc2c1)c1ccc([N+](=O)[O-])o1 returned CDC25B CDK2 inh 2.5 and HIV TAR-Tat 22*.
Screening CCCOCCOC(=O)C1=C(C)NC2=C(C(=O)CC(C)(C)C2)C1c1ccccc1Cl (configuration not stated) returned CDC25B CDK2 inh 0.24 and HIV TAR-Tat -0.08.
For O=C(Nc1ccc2nc3n(c(=O)c2c1)CCCC3)C1CCCCC1 the results were CDC25B CDK2 inh -2.4 and HIV TAR-Tat -1.5.
For Cc1nc2sc(C(=O)Nc3cnc4ccccc4c3)c(N)c2c(C)c1C the results were CDC25B CDK2 inh -1.1.
For N#CC1=C2SCN(c3ccccc3F)CN2C(=O)CC1c1ccc(Br)cc1 (configuration not stated) the results were CDC25B CDK2 inh -2.4 and HIV TAR-Tat -0.67.
CCN(CC)CCNc1cc(N2CCOCC2)c2noc3c2c1C(=O)c1ccccc1-3 was read as CDC25B CDK2 inh -4.9 and HIV TAR-Tat 6.5*.
COc1ccc(N2CSC3=C(C#N)C(c4ccc(Br)cc4)CC(=O)N3C2)cc1 (configuration not stated) was read as CDC25B CDK2 inh 5.3* and HIV TAR-Tat -1.4.
`Cc1cc2c(n1-c1ccc(C(=O)O)cc1)CCCC2` gave CDC25B CDK2 inh -0.92 and HIV TAR-Tat 1.3.
O=c1[nH]cc(Cl)cc1Cl was read as CDC25B CDK2 inh 6.4*.
Screening Cc1cc(C)n(-c2nc3ccccc3c3nc(-c4cccnc4)nn23)n1 returned CDC25B CDK2 inh 0.35.
Cc1c(C(=O)O)sc2ncnc(NCc3cccs3)c12 was read as HIV TAR-Tat 9.8*.
For COC(=O)C1=C(OC(=O)CN2C(=O)CCC2=O)c2ccccc2S(=O)(=O)N1C the results were CDC25B CDK2 inh -2.2 and HIV TAR-Tat 0.59.
Oc1ccc2ncccc2c1C(Nc1ccccn1)c1cccc(Cl)c1 (configuration not stated) was read as CDC25B CDK2 inh 15* and HIV TAR-Tat 1.4.
For Nc1ccc2nc(CCC(=O)O)[nH]c2c1 the results were CDC25B CDK2 inh 19* and HIV TAR-Tat 1.1.
CC1CSc2ccc(S(=O)(=O)NCCCN3CCOCC3)cc2NC1=O (configuration not stated) was read as HIV TAR-Tat 1.6.
Screening COc1ccc(Oc2ccc([N+](=O)[O-])c3nonc23)cc1 returned CDC25B CDK2 inh 12*.
Screening COc1ccc2oc(=O)c(-c3csc(Nc4ccccc4)n3)cc2c1 returned CDC25B CDK2 inh -2.1.
Screening O=C(O)c1ccc2c3c(ccc(C(=O)O)c13)C(=O)NC2=O returned CDC25B CDK2 inh 1.3 and HIV TAR-Tat 0.75.
For CC1CCCN(c2cc(NCCCC(=O)O)c3c4c(onc24)-c2ccccc2C3=O)C1 (configuration not stated) the results were CDC25B CDK2 inh 0.56 and HIV TAR-Tat -2.2.
Screening O=c1nc2c(-c3cccc(F)c3)n[nH]n2c2cc(Cl)ccc12 returned CDC25B CDK2 inh -1.1 and HIV TAR-Tat 0.64.
Screening CCOc1ccc(NC(=O)N(Cc2cn(CC)c3ccccc23)C(C)C)cc1 returned CDC25B CDK2 inh -0.18.
Oc1ccccc1CNc1nc2c(s1)CCc1ccccc1-2 was read as CDC25B CDK2 inh -1.5 and HIV TAR-Tat 1.1.
CCN(CC)C(=O)c1oc2ccccc2c1NC(=O)c1ccc2c(c1)OCO2 was read as HIV TAR-Tat 7*.
`COc1ccccc1N1CSC2=C(C#N)C(c3ccccc3)CC(=O)N2C1` (configuration not stated) gave CDC25B CDK2 inh 4.9* and HIV TAR-Tat -2.2.
`CC(C)(C)C(=O)Nc1noc2ccccc12` gave CDC25B CDK2 inh 0.08 and HIV TAR-Tat 2.5.
Screening CCC(=O)Nc1nnc(SCc2cc(=O)c3cccc(Cl)c3[nH]2)s1 returned HIV TAR-Tat 1.2.
CCOC(=O)C1CCCN(C(=O)c2sc3nc(C)nc(N4CCC(C)CC4)c3c2C)C1 (configuration not stated) was read as CDC25B CDK2 inh -0.42.
`CCC(C)NC(=O)CCCn1nc(C)n2c(cc3occc32)c1=O` (configuration not stated) gave CDC25B CDK2 inh -0.65 and HIV TAR-Tat 2.3.
O=C(NCc1ccco1)C1CCN(C(=O)c2sccc2-n2cccc2)CC1 was read as CDC25B CDK2 inh -1.1.
Cc1noc2ncnc(N3CCC(C(=O)N4CCC(N5CCCCC5)CC4)CC3)c12 was read as HIV TAR-Tat 1.5.
Screening c1ccc(CCNc2ncnc3sc4c(c23)CCCC4)cc1 returned HIV TAR-Tat 1.2.
COCCNC(=O)c1nc(-n2cnnc2)ccc1Br was read as HIV TAR-Tat 2.
`O[C@H]1C=C2CCN3Cc4cc5c(cc4C(C23)[C@@H]1O)OCO5` (some centres not stated) gave HIV TAR-Tat 20*.

Source: PubChem BioAssay
